Shown are actives, neighbours in structure and some others; about 3.2% of the full set was active somewhere.
TR SRC2 fluor cs: Total Fluorescence Counterscreen for Inhibitors of the Interaction of Thyroid Hormone Receptor and Steroid Receptor Coregulator 2; TRb/SRC2 Texas Red total fluorescence interference; Potency, µM (doses to about 106 µM); 280,000 tested, 0.29% active; AID 1479, 2009; active = well fitted curve in either direction with a large enough effect; inconclusive = small, poorly fitted or top-dose-only effect
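Human TRβ ligand-binding domain (0.6 uM) and Texas Red SRC2 peptide (20 nM) in Tris buffer with 1 uM T3 and 5% DMSO were incubated with pinned compound for 5 hr at ambient temperature. Total fluorescence was computed as S + 2P (555/632 nm).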
RGS12 GoLoco inh: qHTS Assay for Inhibitors of RGS12 GoLoco Motif Activity (Red Fluorophore) | Gai1:RGS12 GoLoco peptide FP, rhodamine, 10 min | 230,000 tested, 0.44% active | Potency, µM (highest dose often 61.6 µM), hits mostly inhibitors; active = well fitted inhibition curve with a large enough effect, not every such curve was filed as active; inactive = no such curve, though single readings can be large or run the other way; note: nearly all actives have a fitted effect of over 30% in size
Tau fluor cs: Counterscreen qHTS for Inhibitors of Tau Fibril Formation, Fluorescence Polarization; tau K18 P301L Alexa594 fluorescence, heparin fibrillization; AID 1463, 2008; 280,000 tested, 0.93% active; Potency, µM (titrated, usually from 57.7 µM); note: nearly all actives have a fitted effect of over 55% in size
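Human tau K18 P301L (15 uM unlabeled, 0.24 uM Alexa 594-labeled) in 100 mM sodium acetate pH 7 with 20 uM heparin, 6 hr at 37 C. ThT 30 uM added, 1 hr ambient; Alexa 594 FP and total fluorescence read at 555/632 nm.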
TRb-SRC2 inh: qHTS for Inhibitors of the Interaction of Thyroid Hormone Receptor and Steroid Receptor Coregulator 2 | TRbeta-SRC2 peptide binding, fluorescence polarization; receptor liganded with 1 µM T3 | Potency, µM (titrated, usually from 106 µM), usual class: inhibitors | Thyroid hormone receptor beta (Homo sapiens), P10828 | 280,000 tested, 0.065% active; note: nearly all actives have a fitted effect of over 50% in size
Target sequence (P10828 whole entry, looked up): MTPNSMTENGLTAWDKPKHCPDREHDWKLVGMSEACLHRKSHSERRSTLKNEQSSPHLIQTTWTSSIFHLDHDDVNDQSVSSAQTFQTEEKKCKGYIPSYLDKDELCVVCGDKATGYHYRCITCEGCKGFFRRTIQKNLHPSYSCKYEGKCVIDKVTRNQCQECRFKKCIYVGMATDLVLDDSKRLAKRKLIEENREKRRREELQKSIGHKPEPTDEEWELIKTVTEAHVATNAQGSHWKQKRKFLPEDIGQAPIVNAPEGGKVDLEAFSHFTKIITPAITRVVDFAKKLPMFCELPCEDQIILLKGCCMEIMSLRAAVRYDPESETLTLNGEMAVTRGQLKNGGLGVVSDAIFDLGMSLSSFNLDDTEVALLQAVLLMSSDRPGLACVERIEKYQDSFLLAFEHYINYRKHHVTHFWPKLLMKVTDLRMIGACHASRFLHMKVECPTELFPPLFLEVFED
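Compounds were added to 0.6 uM TRb ligand-binding domain and 20 nM Texas Red-labeled SRC2 peptide in Tris buffer containing 1 uM T3, incubated 5 hr at ambient temperature, then read by fluorescence polarization.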
Tau fibril ThT: qHTS for Inhibitors of Tau Fibril Formation, Thioflavin T Binding. Potency, µM (series often up to 57.4 µM), most hits filed as inhibitors. Microtubule-associated protein tau (Homo sapiens), P10636. recombinant tau K18 P301L, heparin-induced fibrillization, ThT fluorescence. 270,000 tested, 2.1% active; note: nearly all actives have a fitted effect of over 55% in size
Target sequence (P10636 561-689 P618L limits assumed): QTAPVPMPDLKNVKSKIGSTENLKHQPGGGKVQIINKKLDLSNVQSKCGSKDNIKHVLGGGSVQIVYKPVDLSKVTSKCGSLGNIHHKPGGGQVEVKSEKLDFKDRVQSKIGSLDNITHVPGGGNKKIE
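Aggregation was driven by heparin (20 uM final) acting on recombinant tau […] bearing P301L in 100 mM sodium acetate pH 7; fibrils were detected with Thioflavin T.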
Tau fibril FP: qHTS for Inhibitors of Tau Fibril Formation, Fluorescence Polarization; Microtubule-associated protein tau (Homo sapiens), P10636; K18 P301L tau heparin fibrillization, Alexa594 FP, 6 h; Potency, µM (top dose mostly 57.7 µM), most hits filed as inhibitors; 280,000 tested, 0.39% active; AID 1468, 2008; note: nearly all actives have a fitted effect of over 55% in size
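Heparin (20 uM) drove fibril formation of recombinant tau K18 P301L, 15 uM unlabeled with 0.24 uM Alexa 594 label, for 6 hr at 37 C in 100 mM sodium acetate pH 7. Fluorescence polarization (555/632 nm) read 1 hr after 30 uM ThT.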
Numbers stand for hits; – = inactive; ? = inconclusive; · = no result given; [ ] = dose if it differs, or a comment. Unless noted, calls come from the whole dose curve; as a rule, active = well fitted curve in the direction sought with a large enough effect; inconclusive = small, poorly fitted or top-dose-only effect, or another doubt; inactive = no such curve, though single readings can be large; an effect the other way counts as inactive or inconclusive.

SMILES	TR SRC2 fluor cs	RGS12 GoLoco inh	Tau fluor cs	TRb-SRC2 inh	Tau fibril ThT	Tau fibril FP
CCOC(=O)c1c(NC(=O)Cc2coc3cc(C)ccc23)sc2c1CCCC2	0.1µM[quencher]	·	–	?	?	–
Cc1cc(C)n(CCc2nc(-c3ccco3)cs2)n1	–	–	–	–	35µM	?
CCOc1cccc(C2Nc3ccccc3-c3cc(C)nn32)c1O (configuration not stated)	0.0004µM[quencher]	·	–	–	–	–
N#C/C(=C\c1ccc(N2CCCC2)c([N+](=O)[O-])c1)c1nc2ccccc2[nH]1	–	–	?	–	2µM	–
COc1cccc(CNCCSc2nnnn2C)c1	–	–	–	–	–	–
CCCc1c(OCC(O)COc2ccc3c(=O)cc(C(=O)O)oc3c2CCC)ccc(C(C)=O)c1O (configuration not stated)	–	–	–	–	?	–
CC(=O)NC(c1ccccc1)c1cc([N+](=O)[O-])c2cccnc2c1O (configuration not stated)	–	–	–	–	10µM	?
CC1=NN(CCC#N)C(=O)/C1=C/c1ccc(N(C)C)cc1	–	–	–	–	25.1µM	–
CCCS(=O)(=O)N1CC(=O)N(c2cc(C)ccc2C)C(C)(C(=O)NC2CCCCCC2)C1 (configuration not stated)	25.1µM[quencher]	·	–	–	–	–
O=c1[nH]c(/C=C2\C=Nc3ccccc32)c(O)n1Cc1ccccc1F	–	–	7.94µM[quencher]	–	?	–
O=C(COc1ccccc1Cl)Nc1nnc(S(=O)(=O)N2CCCC2)s1	–	·	?	–	?	–
CN(C)S(=O)(=O)c1cc(NC(=O)CSc2ncc(C(F)(F)F)cc2Cl)ccc1Cl	–	–	?	–	–	28.2µM
C[C@@]1(CCOCc2ccccc2)NC(=O)NC1=O	·	–[14.2 µM]	·	·	·	·
CCc1cccc(C)c1N(C(=O)CS(=O)(=O)O)[C@@H](C)COC	–	·	·	–	·	·
CN(C)/N=C/c1c(O)ccc2ccccc12	–	–	?	–	?	–
CC(C)CCNC(=O)c1ccc2c(SCC(=O)O)c3c(nc2c1)CCCC3	–	–	–	–	?	–
Cc1ccc(NCC(=O)N/N=C/c2cccc(Oc3ccccc3)c2)cc1	–	–	10µM[quencher]	–	?	–
Cc1cccc(Oc2cc(NC(=O)c3ccccc3)cc([N+](=O)[O-])c2)c1	–	–	7.1µM[quencher]	–	–	–
O=C(NCCc1ccc(Cl)cc1)c1nc(-c2cccc(F)c2)n2c1CCCCC2	?	·	–	–	–	–
O=C(Nc1ccc2c(c1)OCCO2)c1ccccc1F	–	–	–	–	–	–
Cc1[nH]c2ccccc2c1CC#N	–	–	–	–	–	–
O=C(Cc1ccc(-c2ccccc2)cc1)NCCS(=O)(=O)N1CCN(c2ccc(F)cc2)CC1	–	·	–	–	–	–
Cc1cnc(CNc2ncnc3ccc(-c4c(C)noc4C)cc23)cn1	·	–	·	·	·	·
Cc1ccc(NC(=O)Nc2ccc3snnc3c2)cc1C	–	·	?	–	–	?
CC1(C)Cc2c(c(N3CCOCC3)nc3snc(Br)c23)CO1	–	–	–	–	?	–
SMILES	TR SRC2 fluor cs	RGS12 GoLoco inh	Tau fluor cs	TRb-SRC2 inh	Tau fibril ThT	Tau fibril FP
Cc1[nH]c2ccccc2c1/C=N/Nc1ccc([N+](=O)[O-])cc1S(=O)(=O)Nc1ccc(Cl)cc1	–	–	3.2µM[quencher]	–	3.2µM	–
Nc1nc(N)nc(CCCc2nc(N)nc(N)n2)n1	·	–[14.2 µM]	·	·	·	·
O=C(O)/C=C\C(=O)N1Cc2cc3ccccc3nc2C1	·	–[14.2 µM]	·	·	·	·
CCCCn1cc[n+](C)c1	–	·	·	–	·	·
O=C(CNS(=O)(=O)c1cccs1)N1CCN(c2cccc(C(F)(F)F)c2)CC1	–	·	–	–	–	–
O=C(COC(=O)C1CC(O)CN1S(=O)(=O)c1ccc(Cl)cc1)c1ccccc1 (configuration not stated)	0.112µM[quencher]	–	–	–	–	–
Cc1n[nH]c(C)c1Sc1ccccc1N=Cc1cc(Cl)cc([N+](=O)[O-])c1O	–	–	–	–	10µM	–
Cc1ccc(S(=O)Cc2ccc(C(=O)NC3CCCCCC3)o2)cc1 (configuration not stated)	–	·	–	–	–	–
CCCc1cc(-c2n[nH]c(C)c2-c2ccc(C(=O)OCC)o2)c(O)cc1O	–	–	14µM[quencher]	–	–	?
Cc1cc(C)c2c(=O)n(CC(=O)N3CCC(Cc4ccccc4)CC3)sc2n1	–	–	–	–	12.6µM	11.2µM
CC(=O)Nc1ccc(S(=O)(=O)/N=C2\C(=O)c3ccccc3C([O-])=C2n2cc[n+](-c3ccccn3)c2)cc1	–	–	14.1µM[quencher]	–	12.6µM	?
Cc1cccc(C(C)C)c1NC(=O)c1ccc2c(c1)CCN2S(C)(=O)=O	–	·	–	–	–	–
CC[C@H](CO)NCCN[C@@H](CC)CO	–	–	·	–	·	·
C[C@H]1Cc2c(-c3ccccc3)nc3c(c2CO1)CN(C(=O)c1ccco1)CC3	–[11.2 µM]	–[14.2 µM]	–[11.6 µM]	–[11.2 µM]	–[11.5 µM]	–[11.6 µM]
Oc1c(Br)cc(Cl)cc1C=Nc1ccc(N2CCOCC2)cc1	–	–	–	–	15.8µM	–
CCc1cc(-c2n[nH]c(C)c2-c2ccc3c(c2)OCCO3)c(O)cc1O	–	–	10µM[quencher]	–	?	–
CC(=O)c1ccc(NC(=S)Nc2ccc3cn[nH]c3c2)cc1	–	–	?	–	16µM	?
CC(=O)O[C@](C)(CCC=C(C)C)C1CC=C(C)CC1 (some centres not stated)	–	–	–	–	–	–
Cc1ccc2occ(CC(=O)N(Cc3ccc(Cl)cc3)Cc3ccco3)c2c1	0.35µM[quencher]	·	–	?	?	–
C(=N\Nc1nc2ccccc2[nH]1)/c1cccc2cccnc12	–	–	?	–	4.5µM	–
Cc1ccc(NCC(O)C(O)C(O)CO)c(N=Nc2ccccc2)c1C (configuration not stated)	–	–	12.6µM[quencher]	–	2.51µM	–
CCO[Si](CCC#N)(OCC)OCC	–	·	·	–	·	·
Cc1cccc(CNc2ncnc3ccc(-c4cccc(NS(C)(=O)=O)c4)cc23)c1	–	–	?	–	?	18µM
O=C(Nc1cccc(NC(=O)c2cccs2)c1)c1ccc([N+](=O)[O-])o1	–	–	31.6µM[quencher]	–	·	–

Screening data as filed in PubChem.
